# Tb PFK block: qHTS Assay to Find Inhibitors of T. brucei phosphofructokinase | ATP-dependent 6-phosphofructokinase (Trypanosoma brucei brucei), O15648 | 330,000 tested, 0.17% active | Potency, µM (doses to about 57.5 µM), inactives show top-dose activity, negative = inhibition, usual class: inhibitors | T. brucei PFK, ADP-Glo luminescence;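 also: 0% = uninhibited 1x PFK enzyme wells and -100% = no-enzyme wells; nearly all actives have a fitted effect of over 60% in size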
#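 Activity is normalized to no-enzyme wells (full inhibition) and 1.25 nM enzyme wells (no inhibition). Reaction: 0.5 mM F6P, 0.1 mM ATP, 45 min RT, ADP-Glo luminescence; concentration-response curves fitted and classed by quality.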
# BRCA1 expr up: qHTS Assay to Identify Small Molecule Activators of BRCA1 Expression | Potency, µM (titrated, usually from 46.1 µM), inactives show at the top dose activation, hits mostly activators | 380,000 tested, 1.1% active | MCF7-BRCA1-FFLuc reporter, luminescence, 48 h; response scale: scaled: vehicle 0%, 10 µM genistein 100%; also: nearly all actives have a fitted effect of over 80% in size
#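 Compounds are tested at multiple concentrations on MCF7 BRCA1-luciferase reporter cells seeded at 2000 per well; after 48 h, a single luminescence end-point is taken and curves fitted to the normalized data.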
# VDR inh: Inhibitors of the vitamin D receptor (VDR): qHTS; VDR-SRC2-3 peptide fluorescence polarization, 2 h; Potency, µM, inactives show max response, negative = inhibition, most hits filed as inhibitors; 400,000 tested, 0.93% active; AID 504847, 2011; also: % is scaled to controls: 0 for no effect and ±100 for the full control effect
#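 Signal is fluorescence polarization, reporting how far test compounds block the interaction of VDR with the SRC2-3 coregulator peptide after a 2 h room-temperature incubation.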
# PLK1 PBD block: qHTS for Inhibitors of PLK1-PDB (polo-like kinase 1 - polo-box domain): Primary Screen; AID 720504, 2013; Plk1 PBD binding of FITC phosphopeptide, fluorescence polarization; 360,000 tested, 2.8% active; Potency, µM, for inactives: max response, negative = inhibition, most hits filed as inhibitors; also: series mostly up to about 57 µM; % is scaled to controls: 0 for no effect and ±100 for the full control effect; nearly all actives have a fitted effect of over 65% in size
# Target sequence (P53350 whole entry, looked up, the tested form may be a part): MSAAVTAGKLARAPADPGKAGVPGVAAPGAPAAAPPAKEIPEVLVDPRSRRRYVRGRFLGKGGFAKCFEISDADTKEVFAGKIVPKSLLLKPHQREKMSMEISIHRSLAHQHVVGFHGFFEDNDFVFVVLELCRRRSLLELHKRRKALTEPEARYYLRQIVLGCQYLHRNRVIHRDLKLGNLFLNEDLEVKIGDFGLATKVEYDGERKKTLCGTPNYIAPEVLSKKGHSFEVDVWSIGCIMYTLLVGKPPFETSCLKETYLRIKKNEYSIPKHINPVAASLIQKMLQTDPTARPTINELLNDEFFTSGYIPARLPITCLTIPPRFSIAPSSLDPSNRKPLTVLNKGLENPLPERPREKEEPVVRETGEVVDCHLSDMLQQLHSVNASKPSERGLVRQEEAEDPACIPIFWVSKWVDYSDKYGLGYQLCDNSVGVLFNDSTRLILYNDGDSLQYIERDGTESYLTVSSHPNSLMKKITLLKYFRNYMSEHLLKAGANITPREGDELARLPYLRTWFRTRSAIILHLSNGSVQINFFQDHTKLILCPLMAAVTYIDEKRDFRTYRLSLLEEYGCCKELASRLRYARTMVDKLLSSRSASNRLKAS
# The depositor's hits bear a star; ? = inconclusive; . = not tested or not shown. A selection: hits, their analogues and other compounds. The true share with any hit is near 3.9%. Calls follow the shape of the dose curve; as a rule, active = well fitted curve in the direction sought with a large enough effect; inconclusive = small, poorly fitted or top-dose-only effect, or another doubt; inactive = no such curve, though single readings can be large; an effect the other way counts as inactive or inconclusive. Potency is read from the fitted curve at half-maximal effect.
SMILES,Tb PFK block,BRCA1 expr up,VDR inh,PLK1 PBD block
Cc1ccccc1NCC(=O)N/N=C/c1c[nH]c2ccccc12,-11%,-47%,-2%,30µM*
O=C(Nc1ccccc1C(F)(F)F)NC1(C(=O)N2CCOCC2)CCCCC1,.,-37%,?,6.7µM*
CNC(=O)c1c(NC(=O)C2=COCCO2)sc2c1CCC(C)C2 (stereo not given),0%,37%,-12%,-4%
CCc1ccc(N=C2NC(=O)/C(=C/c3cc(OC)c(OC)c(OC)c3)S2)cc1,0%,-97%,-3%,-2%
COc1ccc(-c2nc(C#N)c(NCc3ccco3)o2)cc1,-4%,8.9µM*,-14%,3%
O=C(Nc1ccc(N2CCOCC2)cc1)C1CCN(C(=O)OCc2ccccc2)CC1,0%,2.8µM*,8%,-6%
COc1cccc(NC(=O)c2oc3ccccc3c2NC(C)=O)c1,2%,3.5µM*,-2%,-8%
Cc1ccc(SCc2cn3cccnc3n2)cc1,-5%,11µM*,-3%,-6%
CCC(C)Cn1c(/C=C/c2ccccc2)nc2ccccc21 (stereo not given),.,.,-8%,.
CCOc1ccc2c(c1)c(=O)c(S(=O)(=O)c1ccccc1)cn2CC(=O)Nc1ccccc1OC,.,-8%,-5%,.
FC(F)c1nc2ccccc2[nH]1,-1%,-11%,15%,-12%
Cc1sc2ncnc(SCC(=O)N3CCCC3)c2c1C,-6%,0%,9%,-5%
COC(=O)c1cccc(NC(N)=S)c1,13%,5%,21%,-12%
CN(CC(=O)Nc1ccc(Cl)c(C(F)(F)F)c1)C(=O)c1cn2ccccc2n1,-1%,7%,5%,-1%
O=C(/C=C/c1ccc(Cl)c(Cl)c1)NC1=NCCS1,4%,?,-22%,21µM*
O=C(O)c1ccc(NC(=O)c2ccccc2NC(=O)c2cccc(Br)c2)cc1,1%,-4%,?,21µM*
CCOc1ccc(OCCN2CCCCC2)cc1,0%,-3%,-10%,-4%
COc1ccc(CNC(=O)NCc2ccc(OC)c(OC)c2)cc1OC,-3%,-38%,4%,-6%
O=C(Nc1ccc2c(c1)OCCO2)c1ccc(Cl)c(Cl)c1,?,13µM*,3%,-6%
CCN(CC)CCNC(=O)c1ccc(-c2nc(CN3CCc4ccccc43)c(C)o2)cc1,.,-24%,18%,.
CON(C)C(=O)/C=C/c1ccc([B-](F)(F)F)cc1,.,14µM*,13%,-1%
CN(C)S(=O)(=O)c1ccc(C(=O)Nc2nnc(-c3cccs3)o2)cc1,9%,-23%,-10%,?
CC[n+]1ccnc2ccccc21,.,-11%,.,.
Cc1cc2cc(CNC(=O)c3cccs3)ccc2n1C,-1%,-1%,-14%,27µM*
Cc1cc(OCc2cc(C(=O)N(C)CC3CCOCC3)no2)cc(C)c1Cl,-10%,?,?,27µM*
SMILES,Tb PFK block,BRCA1 expr up,VDR inh,PLK1 PBD block
COc1ccc(C2=NC(c3ccc(Cl)cc3)C(c3ccc(Cl)cc3)N2C(=O)N2CCNC(=O)C2)c(OC(C)C)c1 (stereo not given),.,.,50µM*,.
Cc1cc(O)c(C=O)c2c1C(=O)Oc1c(C)c(O)c3c(c1O2)C(O)OC3=O (stereo not given),.,.,6.3µM*,.
CSc1cccc(NC(=O)c2ccc3c(c2)CCCN3S(C)(=O)=O)c1,.,.,11%,.
COc1ccc(/C=C2\C(=O)OCc3cc(OC)c(OC)cc32)cc1OC,0%,-35%,-8%,-12%
CCOc1ccc(CNc2nc3ccccc3n2C)cc1,-15%,?,2%,-4%
Cc1c(Cl)cccc1NC(=S)N(CCCN1CCOCC1)Cc1cccs1,-2%,-32%,-10%,-6%
O=C(Nc1ccccc1)N(O)c1ccc(Cl)cc1,-6%,19%,28µM*,-7%
Nc1nc2cc(S(=O)(=O)N3CCOCC3)ccc2o1,0%,-29%,40µM*,5.3µM*
S=c1nc(-c2csc3c2CCCC3)[nH][nH]1,-19%,-5%,?,27µM*
CCc1cccc(C)c1NC(=O)Cn1ncc2c3ccccc3n(Cc3ccccc3)c2c1=O,.,.,9%,.
Cc1cccc2cc(C3CC(c4cccs4)=NN3C(=O)CCC(=O)O)c(Cl)nc12 (stereo not given),-14%,-23%,?,27µM*
CCC(C)NC(=O)c1ccc2nc(Cc3ccccc3)oc2c1 (stereo not given),.,.,10%,.
CCOc1ccccc1NC(=O)CCS(=O)(=O)c1ccc(Br)cc1,?,1%,-12%,30µM*
CCOCCC(=O)Nc1ccc2c(c1)c(=O)n(C)n2C/C=C/c1ccccc1,.,-48%,.,-9%
Cc1ccc2cc(C)c(Sc3nnnn3-c3ccccc3)nc2c1,3%,-29%,3%,-7%
CCCC(=O)N1CCN(c2nc3c(OC)ccc(Cl)c3s2)CC1,-8%,0%,-17%,27µM*
CCOc1cc(/C=N/NC(=O)c2nnn(-c3nonc3N)c2C)ccc1OCc1ccc(F)cc1,-4%,-21%,-19%,-17%
Cc1cc(NC(=O)CSc2ncc(CO)n2Cc2ccc(F)cc2)no1,-4%,9%,12%,-11%
O=C1Nc2ccc(Br)cc2/C1=C/C1CC=CCC1 (stereo not given),1%,0%,71µM*,-18%
O=C1CCN(Cc2ccccc2)CCN1CCOc1ccccc1,2%,54%,-6%,1%
c1ccc(SCc2nc(-c3ccncc3)no2)cc1,-5%,?,-8%,13µM*
Cc1cccc(C)c1NC(=O)C1c2ccccc2OCC(=O)N1Cc1cccnc1 (stereo not given),.,1%,.,-1%
COc1ccc(/C=C/c2nnc(NC(=O)COc3cccc(C)c3)s2)cc1,-1%,4.5µM*,-9%,1%
CC(C)OC(=O)CSc1nnc(-c2ccc(C(C)(C)C)cc2)n1N,-29%,1%,?,21µM*
CCN(CC)S(=O)(=O)c1ccc2c(c1)N(CC(=O)N1CCN(c3cccc(C(F)(F)F)c3)CC1)C(=O)CO2,.,.,-4%,.
SMILES,Tb PFK block,BRCA1 expr up,VDR inh,PLK1 PBD block
C=C(C)C(=O)/C=C/c1ccc(C(F)(F)F)cc1,.,.,3%,.
CC12CCC(C/C1=N\N=C1\NC(=O)/C(=C\c3ccc(Cl)cc3)S1)C2(C)C (stereo not given),1%,-48%,?,24µM*
COC(=O)c1cc2sc(Cl)cc2n1Cc1nc(-c2ccccc2F)oc1C,.,.,-4%,.
Cc1noc(C)c1-c1cncnc1NC1CC1,.,.,-22%,.
Cc1[nH]n(-c2ccccc2)c(=O)c1/C=N/N(c1ccccc1)c1ccccc1,-1%,0%,?,19µM*
Cn1cccc1C(=O)OCC(=O)N1CCc2ccccc21,2%,10µM*,?,-4%
CCOC(=O)C1CCN(C(=S)Nc2ccc(S(N)(=O)=O)cc2)CC1,-1%,-9%,-23%,21µM*
